Anthrax LF inh2: Bacillus anthracis LF protease inhibitors, primary screen, biochemical, multiplex microsphere, MLPCN library; Lethal factor (Bacillus anthracis), P15917; multiplex microsphere protease cleavage assay; inhibition, % at 10 µM; 360,000 compounds, 0.12% hits
Target sequence (P15917 whole entry, looked up): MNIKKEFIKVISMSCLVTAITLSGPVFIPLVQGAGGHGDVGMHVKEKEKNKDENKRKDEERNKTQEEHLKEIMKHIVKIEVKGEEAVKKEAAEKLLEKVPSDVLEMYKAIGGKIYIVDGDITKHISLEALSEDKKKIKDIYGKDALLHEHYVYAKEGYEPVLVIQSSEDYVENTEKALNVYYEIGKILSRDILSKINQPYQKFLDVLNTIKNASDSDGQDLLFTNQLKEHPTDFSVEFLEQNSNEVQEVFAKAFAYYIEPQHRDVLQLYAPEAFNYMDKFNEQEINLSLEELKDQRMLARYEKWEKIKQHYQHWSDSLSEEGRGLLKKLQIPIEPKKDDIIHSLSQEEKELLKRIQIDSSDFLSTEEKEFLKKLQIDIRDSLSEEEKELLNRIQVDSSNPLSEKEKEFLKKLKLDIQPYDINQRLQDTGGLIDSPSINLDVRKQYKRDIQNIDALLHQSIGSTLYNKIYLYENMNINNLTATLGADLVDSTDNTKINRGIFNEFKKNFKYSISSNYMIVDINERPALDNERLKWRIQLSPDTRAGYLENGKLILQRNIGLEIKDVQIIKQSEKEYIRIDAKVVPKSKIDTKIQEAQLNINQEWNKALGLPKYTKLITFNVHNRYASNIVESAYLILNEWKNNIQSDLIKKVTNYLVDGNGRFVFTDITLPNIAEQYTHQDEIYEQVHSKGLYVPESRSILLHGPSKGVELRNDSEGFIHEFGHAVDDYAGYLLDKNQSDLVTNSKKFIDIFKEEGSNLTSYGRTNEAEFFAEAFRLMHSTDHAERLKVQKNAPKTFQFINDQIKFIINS
MazEF act: activators of E. coli MazEF toxin-antitoxin RNase, primary screen, biochemical, fluorescence, uHTS. FAM/BHQ RNA-DNA oligo cleavage fluorescence, 5 h. 350,000 compounds, 0.32% hits. activation, % at 20 µM. AID 504720, 2011. Endoribonuclease toxin MazF (Escherichia coli (strain K12)), P0AE70; in the data active means activation above about 50%
Autofluor counter: counter-screen for toxin protease inhibitors: compound fluorescence; compound autofluorescence counterscreen, microsphere flow cytometry; stronger effect = higher value; fluorescence intensity (no concentration beside the values); 360,000 compounds, 3.1% hits; AID 624483; in the data active means fluorescence intensity above about 16000; inconclusive means no clear call, values can overlap the other calls
BoNT A protease: BoNT/A light chain protease inhibitors, primary screen, biochemical, flow cytometry, MLPCN library | AID 588499, 2011 | inhibition, % at 10 µM | multiplex microsphere protease substrate cleavage | 360,000 compounds, 0.17% hits
BoNT-F LC inh: BoNT/F light chain protease inhibitors, primary screen, biochemical, flow cytometry, MLPCN library | Botulinum neurotoxin type F light chain protease (Clostridium botulinum) | 360,000 compounds, 0.22% hits | Multiplex microsphere protease cleavage assay | AID 588497, 2011 | inhibition, % at 10 µM; in the data active means inhibition above about 35%, passing the limit was not always enough; inconclusive means no clear call, values can overlap the other calls
A number is an active result; . = inactive; ? = inconclusive; / = no result shown. In the library only some 3.7% were active in any assay of this set; here they are far more common. Unless noted, no stated cut-off is given here; in the data, active means inhibition above about 30%; inconclusive means no clear call, values can overlap the other calls; inactive means below that.

SMILES	Anthrax LF inh2	MazEF act	Autofluor counter	BoNT A protease	BoNT-F LC inh
CCc1c(O)nc(SCc2ccccc2)n(C(C)CC)c1=O (stereo not drawn)	.	.	21259	.	.
Cc1ccc(CN2CCSc3ccc(C(=O)N4CCN(c5ncccn5)CC4)cc32)cc1	.	.	22029	.	.
O=C(NC1CCCC1)C1c2ccccc2C(=O)N1C1CCCCC1 (stereo not drawn)	.	.	19915	.	.
Cc1nnsc1NC(=O)OCc1ccc(Cl)cc1Cl	.	.	.	.	.
CC(NC(=O)NC12CC3CC(CC(C3)C1)C2)C1CCCO1 (stereo not drawn)	.	.	21432	?	.
O=C(Nc1ccccc1)OC1CCS(=O)(=O)C1 (stereo not drawn)	.	.	.	.	.
Cn1nc(C(F)(F)F)c(C(=O)Nc2ccc(C(F)(F)F)cc2)c1Cl	.	.	.	.	.
O=C(Nc1c(C(=O)N2CCOCC2)cnn1-c1ccccc1)c1ccccc1	.	.	.	.	.
O=C(NC(c1ccc(-c2ccccc2)cc1)c1cnccn1)C1CCN(CCN2C(=O)c3ccccc3C2=O)CC1 (stereo not drawn)	.	/	.	.	.
O=c1[nH]nc(N=Nc2c(O)[nH]c3ccc(F)cc23)c(=O)[nH]1	.	.	.	.	.
CCN1/C(=C\C=C(C(C)=O)C(C)=O)Sc2ccccc21	.	.	.	.	.
CCOc1ccc(CCNC(=O)COC(=O)c2cccnc2OCC)cc1OCC	.	.	16322	.	.
Cc1ccc(-c2cnc(C(O)c3ccc(Cl)cc3C)[nH]2)cc1 (stereo not drawn)	.	/	.	.	.
COC(=O)c1ccccc1Sc1c(/C=N/OC(=O)c2ccccc2)c(C(F)(F)F)nn1C	.	.	.	.	.
O=c1oc2ccccc2nc1/C=C(\O)c1ccccc1	.	.	.	.	.
CC(CC(=O)Nc1ccc2c(c1)c(=O)n(C)n2-c1ccc2ccccc2c1)C(F)(F)F (stereo not drawn)	.	/	.	.	.
CC(C)N(C(=O)COC(=O)c1cc(Cl)cc(Cl)c1N)C(C)C	.	.	21720	.	.
CC(=O)c1sc(Nc2ccc(Oc3ccccc3)cc2)nc1C	.	/	.	.	.
O=C(Nc1ccccc1Cl)c1cccc(NC(=O)C2C3CC4OC(=O)C2C4C3)c1 (stereo not drawn)	.	.	23034	.	.
NC(=O)c1nn(-c2ccccc2)c(=O)cc1O	.	.	22915	.	.
S=C(NCCC1=CCCCC1)Nc1ccc(Cl)cc1	.	.	.	.	.
C/C=C(\C)C(=O)O[C@H](c1cc2ccc(=O)oc2cc1OC)[C@@H](O)C(C)(C)O	.	.	.	.	.
CC(C)CC1C(=O)N(Cc2cn(CCC3OCCO3)nn2)CCS(=O)(=O)N1Cc1ccc(-c2ccncc2)cc1 (stereo not drawn)	.	.	.	.	.
Cc1nnc(SCC(=O)Nc2nsc(-c3ccccc3)n2)s1	.	.	21832	.	.
CCc1c(C)sc(NC(=O)c2cc(-c3cc(OC)ccc3OC)on2)c1C#N	.	.	21969	.	.
SMILES	Anthrax LF inh2	MazEF act	Autofluor counter	BoNT A protease	BoNT-F LC inh
Cc1nc2ccccc2c(=O)n1NC(=O)c1c(O)c2c(n(CC(C)C)c1=O)CCCC2	.	.	19971	.	.
CCCCn1c(N)c(N(CC(C)C)C(=O)CSC(C)C(=O)Nc2cc(C)on2)c(=O)[nH]c1=O (stereo not drawn)	.	.	.	.	.
O=C(CC1SC2=NCCN2C1=O)Nc1ccccc1 (stereo not drawn)	.	.	.	.	.
CCOC(=O)C1CCN(C(=O)CSCc2nc(-c3ccc(OCC)cc3)oc2C)CC1	.	.	.	.	.
CC1CC(C)CN(S(=O)(=O)c2ccc(NC(=O)c3ccc(=O)[nH]c3)cc2)C1 (stereo not drawn)	.	.	?	.	.
CC(=O)Nc1cccc(-c2ccnc3c2CC(C)(C(=O)Nc2ccc(C(C)C)cc2)O3)c1 (stereo not drawn)	.	/	.	.	.
Cc1c(C(=O)N2CCN(CCc3ccccc3)CC2)oc2ccccc12	.	.	24130	.	.
Nc1cc(N2CCCCC2)c(Cl)cc1[N+](=O)[O-]	.	.	21335	?	.
O=C(CN1C(=O)c2ccccc2S1(=O)=O)N1CCCCC1	.	.	.	.	.
C#CCn1c(S(=O)(=O)Cc2ccc(F)cc2)nc(-c2ccccc2)c1-c1ccccc1	.	.	16327	.	.
CCc1nc2cc(Cl)c(Cl)cc2[nH]1	.	.	23720	?	.
CNC(=O)COc1ccccc1C(=O)Nc1ccc2c(c1)oc1ccccc12	.	.	16632	.	.
CC(=O)NC(c1ccccc1)c1nc(-c2cccnc2)cs1 (stereo not drawn)	.	/	.	.	.
O=C(c1ccncc1)N(Cc1ccco1)Cc1cc2ccccc2[nH]c1=O	.	.	22113	.	.
COCCNc1cc(C)nc2c3c(C)cc(C)nc3nn12	.	.	23058	.	.
CN(C)C(=C(C#N)C#N)N1CCN(c2ccc(Cl)c(Cl)c2)CC1	.	.	20347	.	.
Cc1cc(NC(NC(=O)c2ccco2)(C(F)(F)F)C(F)(F)F)no1	.	.	17442	.	.
Cc1ccc(S(=O)(=O)NCCC(C)C)cc1[N+](=O)[O-]	.	.	.	.	.
CC(C)Nc1oc(Cc2cccc3ccccc23)nc1C#N	.	.	24202	?	.
CCCCC(=O)NC(NC(=S)N1CCOCC1)C(Cl)(Cl)Cl (stereo not drawn)	.	.	23068	?	.
CSc1nc2c(c(-c3ccccc3)c1C#N)CCC2	.	.	21295	?	.
Cc1nnsc1C(=O)Nc1ccccc1	.	.	.	.	.
Cc1cnc(C(=O)Nc2ccc(F)cc2)cn1	.	.	21955	.	.
CCC(C(=O)OCC(=O)N(CC)c1c(N)n(Cc2ccccc2)c(=O)[nH]c1=O)c1ccccc1 (stereo not drawn)	.	.	.	.	.
Cn1c(=O)c(-c2ccccc2)nc2ccccc21	.	.	20471	.	.
SMILES	Anthrax LF inh2	MazEF act	Autofluor counter	BoNT A protease	BoNT-F LC inh
COc1cc(/C=N/NC(=O)c2cccnc2)ccc1OC(=O)c1ccc2c(c1)OCO2	.	72.2	.	.	.
COc1ccc(NC(=O)Nc2ccc3c(c2)C(=O)N([C@@H](C)CO)C[C@@H](C)[C@@H](CN(C)S(=O)(=O)c2cccs2)O3)cc1	.	.	.	.	.
Cc1cc(C)c2c(n1)nn1c(NCCN3CCOCC3)cc(C)nc21	.	.	23370	.	.
CC(C)(C)c1cc(Cc2ccccc2)[nH]n1	.	.	23025	?	.
CCOc1ccc2oc(-c3ccccc3)c(C(=O)N3CCN(C)CC3)c2c1	.	.	22066	.	.
CCC(NS(=O)(=O)c1c(C)[nH]c(=O)[nH]c1=O)C12CC3CC(CC(C3)C1)C2 (stereo not drawn)	.	.	.	.	.
O=C(COC(=O)c1cnccn1)NC1CCCc2ccccc21 (stereo not drawn)	.	.	.	.	.
COCCN(C(=O)Nc1ccccc1OC)c1nc2ccccc2s1	.	.	.	.	?

Screens as filed in PubChem BioAssay.
